# Active and inactive are the calls of the source.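 The calls were made as follows: active = two or more serine hydrolases at least half inhibited, plus every target band half blocked in a general-probe test; inactive = under two enzymes half blocked, or any target band not.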
# Experiment: general off-target profile by competitive ABPP – fluorescence, gel-based ABPP, powder samples, selectivity assay for PAFAH2 inhibitor project, late-stage follow-up (AID 504527)
# Conditions: BW5147 murine T-cell proteome, FP-Rh fluorescence, competitor FP-biotin, probe test compound; non-competed targets by FP-biotin, at 20 µM, stronger effect = lower value
Structure (SMILES),count of non-competed proteins,outcome
C#CCOCCOCCOCCN(Cc1ccccc1)C(=O)n1ncc(-c2ccccc2)n1,0,active
C#CCOCCOCCOCCN(Cc1ccccc1)C(=O)n1nc2cccnc2n1,3,inactive
C#CCOCCOCCOCCN(Cc1ccccc1)C(=O)n1nccn1,0,active
